Experiment [1] has as its target human Neurokinin, NK2 Receptor, TACR2 (gene 6865) (UniProt P21452). The experiment in a line: NVS_GPCR_hNK2: NovaScreen (NVS) G Protein-Coupled Receptor Assay for human Neurokinin, NK2 Receptor (AID 2283278).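 Also: actives reduce bound radioligand signal relative to DMSO baseline.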 A digest of the protocol:
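Radioligand binding on membranes from CHO cells expressing receptor, filter-based scintillation read 4 h after dosing. Initial duplicate screen at 25 uM, actives in concentration series; loss of signal versus DMSO.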

The target in experiment [2] is human Muscarinic, M4 Receptor, CHRM4 (gene 1132) (UniProt P08173). The experiment in a line: NVS_GPCR_hM4: NovaScreen (NVS) G Protein-Coupled Receptor Assay for human Muscarinic, M4 Receptor (AID 2283274). Summed up: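 Cell-free radioligand displacement using CHO-derived human M4 receptor protein, 1 h after dosing; bound radioactivity by filtration and scintillation counting. Primary screen single 25 uM duplicate, actives followed in concentration series.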

The target of experiment [3] is human Neurotensin Receptor (NTS), NTSR1 (gene 4923) (UniProt P30989). Kind of experiment: NVS_GPCR_hNTS: NovaScreen (NVS) G Protein-Coupled Receptor Assay for human Neurotensin Receptor (NTS) (AID 2283279). Summed up:
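Radioligand displacement on human NTSR1 protein from CHO cells, cell-free, 1 h, filter-based scintillation counting. Primary screen at 25 uM in duplicate; hits rerun in concentration-response up to 50 uM.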

The target of experiment [4] is Muscarinic acetylcholine receptor M3 (Homo sapiens) (UniProt P20309). The experiment in a line: NVS_GPCR_hM3: NovaScreen (NVS) G Protein-Coupled Receptor Assay for human Muscarinic, M3 Receptor (AID 2283272). Summed up:
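Radioligand displacement binding on human M3 receptor in CHO-derived membranes, 1 h incubation, filter-based scintillation counting. Primary screen in duplicate at 25 uM; actives followed up in concentration series; loss of signal versus DMSO.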

Experiment [5] addresses Muscarinic acetylcholine receptor M2 (Homo sapiens) (UniProt P08172). The experiment in a line: NVS_GPCR_hM2: NovaScreen (NVS) G Protein-Coupled Receptor Assay for human Muscarinic, M2 Receptor (AID 2283273). Summed up: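 CHO membrane prep, radioligand + test compound, 1 h; filtration, scintillation count. Screen 25 uM duplicate → conc. series for actives. Readout: decrease in binding vs DMSO control.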

The target in experiment [6] is human Leukotriene B4 Receptor 1 (LTB4-BLT1), LTB4R (gene 1241) (UniProt Q15722). Kind of experiment: NVS_GPCR_hLTB4_BLT1: NovaScreen (NVS) G Protein-Coupled Receptor Assay for human Leukotriene B4 Receptor 1 (LTB4-BLT1) (AID 2283271). A digest of the protocol:
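Radioligand displacement binding on receptor extracted from human neutrophils, cell-free, 1 h after dosing; filter-based scintillation counting. Primary screen in duplicate at 25 uM, actives retested in concentration-response up to 50 uM; loss of signal versus DMSO.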

The target in experiment [7] is Neuropeptide Y receptor type 2 (Homo sapiens) (UniProt P49146). The experiment in a line: NVS_GPCR_hNPY2: NovaScreen (NVS) G Protein-Coupled Receptor Assay for human Neuropeptide Receptor Y2 (NPY2) (AID 2283277). Summed up: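 Radioligand binding on membranes extracted from SK-N-MC cells, cell-free, read 1 h after dosing by filter-based scintillation counting. Loss of signal vs DMSO. Primary screen in duplicate at 25 uM; actives followed up in concentration-response up to 50 uM.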

In experiment [8] the target is human Neuropeptide Receptor Y1 (NPY1), NPY1R (gene 4886) (UniProt P25929). Kind of experiment: NVS_GPCR_hNPY1: NovaScreen (NVS) G Protein-Coupled Receptor Assay for human Neuropeptide Receptor Y1 (NPY1) (AID 2283276). Summed up:
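Cell-free radioligand binding using receptor extracted from SK-N-MC cells, 1 h incubation, filter-based scintillation counting. Primary screen single concentration 25 uM in duplicate; actives followed in concentration series. Loss of bound signal scored versus DMSO.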

Experiment [9] deals with human Thromboxane A2 Receptor (TXA2), TBXA2R (gene 6915) (UniProt P21731). The experiment in a line: NVS_GPCR_hTXA2: NovaScreen (NVS) G Protein-Coupled Receptor Assay for human Thromboxane A2 Receptor (TXA2) (AID 2283282).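 Also: actives reduce bound radioligand signal relative to DMSO baseline.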 Summed up:
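Human platelet-derived receptor preparation incubated with test chemical and radiolabelled ligand for 1 hour, cell-free. Bound label was separated by filtration and counted; displacement relative to DMSO controls gave activity, screened at 25 uM, then titrated.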

The target in experiment [10] is human Vasopressin 1A Receptor (V1A), AVPR1A (gene 552) (UniProt P37288). The experiment in a line: NVS_GPCR_hV1A: NovaScreen (NVS) G Protein-Coupled Receptor Assay for human Vasopressin 1A Receptor (V1A) (AID 2283284). How it is done: NVS_GPCR_hV1A is a biochemical, single-readout assay that uses extracted gene-proteins from Human platelets in a cell-free assay. Measurements were taken 1.5 hours after chemical dosing in a 96-well plate.NVS_GPCR_hV1A is one of one assay component(s) measured or calculated from the NVS_GPCR_hV1A assay. It is designed to make measurements of radioligand binding, a form of binding reporter, as detected with scintillation counting signals by Filter-based radiodetection technology.Data from the assay component NVS_GPCR_hV1A was analyzed into 1 assay endpoint. This assay endpoint, NVS_GPCR_hV1A, was analyzed in the positive analysis fitting direction relative to DMSO as the negative control and baseline of activity. […] Furthermore, this assay endpoint can be referred to as a primary readout, because the performed assay has only produced 1 assay endpoint. […]
Binding assays used specific radioligands (tritiated, iodinated) with non-radioactive competitive displacement ligands in agonist or antagonist protocols (as indicated) and various reference compounds and inhibitors to titrate specific binding to receptors and transporters. Most enzyme assays (CYPs, kinases, phosphatases, proteases, HDACs) used recombinant protein and specific substrates (fluorescence mostly, some colorimetric and radioactive) and inhibitors, followed by a biochemical separation of substrate and product. […]

Results filed as inconclusive are left out. Activity calls are given as the source filed them. The calls were made as follows: active = hit-call score of the fitted dose curve at least 0.9, where 1 is the maximum; inconclusive = response in the unintended direction; inactive = score below 0.9.

Sequence of human Leukotriene B4 Receptor 1 (LTB4-BLT1), LTB4R (gene 1241) (Q15722 whole entry, looked up): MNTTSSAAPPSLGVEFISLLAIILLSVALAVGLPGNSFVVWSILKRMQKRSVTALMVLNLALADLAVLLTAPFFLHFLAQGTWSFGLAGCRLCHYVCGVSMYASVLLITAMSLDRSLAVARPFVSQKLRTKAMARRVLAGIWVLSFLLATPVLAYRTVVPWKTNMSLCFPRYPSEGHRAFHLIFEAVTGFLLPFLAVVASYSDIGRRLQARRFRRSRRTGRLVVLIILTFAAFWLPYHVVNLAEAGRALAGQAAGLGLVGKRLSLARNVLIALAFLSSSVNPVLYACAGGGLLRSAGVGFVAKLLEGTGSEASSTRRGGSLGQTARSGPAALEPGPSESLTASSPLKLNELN
Sequence of Muscarinic acetylcholine receptor M2 (Homo sapiens) (P08172 whole entry, looked up): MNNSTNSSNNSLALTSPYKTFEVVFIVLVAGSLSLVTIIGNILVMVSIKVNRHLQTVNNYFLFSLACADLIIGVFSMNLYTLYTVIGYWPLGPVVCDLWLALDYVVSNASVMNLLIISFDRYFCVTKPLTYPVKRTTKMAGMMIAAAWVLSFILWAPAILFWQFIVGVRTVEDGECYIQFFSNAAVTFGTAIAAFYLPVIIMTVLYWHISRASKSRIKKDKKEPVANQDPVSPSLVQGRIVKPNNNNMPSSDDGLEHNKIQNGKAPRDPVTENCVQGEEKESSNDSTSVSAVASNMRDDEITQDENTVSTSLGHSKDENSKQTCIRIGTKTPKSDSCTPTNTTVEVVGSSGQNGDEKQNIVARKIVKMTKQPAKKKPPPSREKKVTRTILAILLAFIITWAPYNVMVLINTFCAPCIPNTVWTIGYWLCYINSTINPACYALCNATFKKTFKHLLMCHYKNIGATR
Sequence of human Neurokinin, NK2 Receptor, TACR2 (gene 6865) (P21452 whole entry, looked up): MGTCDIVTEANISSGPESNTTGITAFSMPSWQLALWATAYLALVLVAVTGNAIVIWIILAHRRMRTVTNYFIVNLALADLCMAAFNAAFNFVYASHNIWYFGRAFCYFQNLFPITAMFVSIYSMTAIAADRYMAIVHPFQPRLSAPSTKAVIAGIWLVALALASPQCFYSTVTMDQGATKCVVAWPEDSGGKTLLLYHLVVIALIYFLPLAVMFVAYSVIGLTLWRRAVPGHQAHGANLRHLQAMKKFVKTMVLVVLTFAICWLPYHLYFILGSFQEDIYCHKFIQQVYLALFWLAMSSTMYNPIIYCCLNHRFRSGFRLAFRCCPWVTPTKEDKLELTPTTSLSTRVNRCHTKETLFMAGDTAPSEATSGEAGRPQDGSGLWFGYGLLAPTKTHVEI
Sequence of human Muscarinic, M4 Receptor, CHRM4 (gene 1132) (P08173 whole entry, looked up): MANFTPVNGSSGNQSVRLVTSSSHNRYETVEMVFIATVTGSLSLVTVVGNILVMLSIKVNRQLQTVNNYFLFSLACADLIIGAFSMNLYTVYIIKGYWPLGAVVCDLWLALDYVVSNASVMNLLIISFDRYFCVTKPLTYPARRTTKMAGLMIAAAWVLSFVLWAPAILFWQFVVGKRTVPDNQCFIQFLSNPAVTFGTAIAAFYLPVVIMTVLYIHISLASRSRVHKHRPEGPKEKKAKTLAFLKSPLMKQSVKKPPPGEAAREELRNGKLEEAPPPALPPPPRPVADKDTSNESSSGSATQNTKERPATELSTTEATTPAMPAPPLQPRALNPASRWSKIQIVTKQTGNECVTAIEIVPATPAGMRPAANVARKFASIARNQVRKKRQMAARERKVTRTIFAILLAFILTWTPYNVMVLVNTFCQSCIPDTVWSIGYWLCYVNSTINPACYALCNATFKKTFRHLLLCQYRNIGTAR
Sequence of human Neurotensin Receptor (NTS), NTSR1 (gene 4923) (P30989 whole entry, looked up): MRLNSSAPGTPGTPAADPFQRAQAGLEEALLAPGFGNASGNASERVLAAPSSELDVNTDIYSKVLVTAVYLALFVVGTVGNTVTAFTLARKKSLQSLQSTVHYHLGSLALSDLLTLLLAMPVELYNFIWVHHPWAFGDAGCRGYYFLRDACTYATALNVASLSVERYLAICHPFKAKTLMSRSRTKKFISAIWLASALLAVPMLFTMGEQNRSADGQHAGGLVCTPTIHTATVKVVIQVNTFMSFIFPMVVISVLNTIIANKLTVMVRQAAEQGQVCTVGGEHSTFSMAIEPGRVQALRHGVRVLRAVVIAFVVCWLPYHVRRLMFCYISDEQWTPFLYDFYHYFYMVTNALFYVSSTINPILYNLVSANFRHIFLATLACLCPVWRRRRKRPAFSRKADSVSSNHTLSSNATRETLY
Sequence of Muscarinic acetylcholine receptor M3 (Homo sapiens) (P20309 whole entry, looked up): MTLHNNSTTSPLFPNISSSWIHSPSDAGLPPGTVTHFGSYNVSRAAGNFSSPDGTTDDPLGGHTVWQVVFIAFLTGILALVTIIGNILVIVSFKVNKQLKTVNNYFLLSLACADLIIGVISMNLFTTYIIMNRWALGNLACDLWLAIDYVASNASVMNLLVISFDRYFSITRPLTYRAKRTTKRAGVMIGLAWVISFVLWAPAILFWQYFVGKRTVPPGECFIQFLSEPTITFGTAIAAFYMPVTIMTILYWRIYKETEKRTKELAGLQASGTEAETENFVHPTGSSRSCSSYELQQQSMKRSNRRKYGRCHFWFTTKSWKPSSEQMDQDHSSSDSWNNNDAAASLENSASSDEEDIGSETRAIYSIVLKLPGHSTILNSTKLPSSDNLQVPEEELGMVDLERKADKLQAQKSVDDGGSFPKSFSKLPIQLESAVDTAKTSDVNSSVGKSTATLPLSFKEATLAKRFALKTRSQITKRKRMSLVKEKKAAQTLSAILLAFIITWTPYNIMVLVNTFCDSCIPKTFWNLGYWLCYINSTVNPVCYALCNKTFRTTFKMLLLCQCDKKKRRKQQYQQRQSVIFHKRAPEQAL
Sequence of Neuropeptide Y receptor type 2 (Homo sapiens) (P49146 whole entry, looked up): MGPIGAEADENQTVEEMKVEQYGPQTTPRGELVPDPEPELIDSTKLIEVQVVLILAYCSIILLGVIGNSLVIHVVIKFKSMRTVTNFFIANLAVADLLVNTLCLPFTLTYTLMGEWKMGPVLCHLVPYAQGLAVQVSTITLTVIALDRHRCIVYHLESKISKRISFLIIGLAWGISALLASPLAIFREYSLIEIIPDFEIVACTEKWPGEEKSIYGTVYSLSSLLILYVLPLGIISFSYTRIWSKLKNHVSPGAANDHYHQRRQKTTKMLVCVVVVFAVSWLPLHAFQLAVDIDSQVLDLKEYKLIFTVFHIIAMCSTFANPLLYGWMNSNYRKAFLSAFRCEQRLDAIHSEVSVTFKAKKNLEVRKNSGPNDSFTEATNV
Sequence of human Neuropeptide Receptor Y1 (NPY1), NPY1R (gene 4886) (P25929 whole entry, looked up): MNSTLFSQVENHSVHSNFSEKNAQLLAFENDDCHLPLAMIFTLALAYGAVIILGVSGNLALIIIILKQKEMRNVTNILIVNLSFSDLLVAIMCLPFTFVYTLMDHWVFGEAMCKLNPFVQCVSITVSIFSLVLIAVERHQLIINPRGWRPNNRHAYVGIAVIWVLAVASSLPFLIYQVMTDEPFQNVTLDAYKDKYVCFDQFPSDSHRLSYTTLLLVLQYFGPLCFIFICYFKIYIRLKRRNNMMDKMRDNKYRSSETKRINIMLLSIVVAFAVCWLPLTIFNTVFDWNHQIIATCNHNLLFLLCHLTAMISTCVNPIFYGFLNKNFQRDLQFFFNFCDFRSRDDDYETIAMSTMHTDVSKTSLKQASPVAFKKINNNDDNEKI
Sequence of human Thromboxane A2 Receptor (TXA2), TBXA2R (gene 6915) (P21731 whole entry, looked up): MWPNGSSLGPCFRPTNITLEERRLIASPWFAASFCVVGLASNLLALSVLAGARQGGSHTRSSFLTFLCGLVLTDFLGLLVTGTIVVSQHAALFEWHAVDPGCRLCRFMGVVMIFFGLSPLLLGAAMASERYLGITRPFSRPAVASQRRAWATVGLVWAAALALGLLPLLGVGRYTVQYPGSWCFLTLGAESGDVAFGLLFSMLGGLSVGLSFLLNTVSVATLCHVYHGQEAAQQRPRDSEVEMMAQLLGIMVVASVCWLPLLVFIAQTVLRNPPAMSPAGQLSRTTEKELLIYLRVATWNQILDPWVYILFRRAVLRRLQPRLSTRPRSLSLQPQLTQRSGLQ
Sequence of human Vasopressin 1A Receptor (V1A), AVPR1A (gene 552) (P37288 whole entry, looked up): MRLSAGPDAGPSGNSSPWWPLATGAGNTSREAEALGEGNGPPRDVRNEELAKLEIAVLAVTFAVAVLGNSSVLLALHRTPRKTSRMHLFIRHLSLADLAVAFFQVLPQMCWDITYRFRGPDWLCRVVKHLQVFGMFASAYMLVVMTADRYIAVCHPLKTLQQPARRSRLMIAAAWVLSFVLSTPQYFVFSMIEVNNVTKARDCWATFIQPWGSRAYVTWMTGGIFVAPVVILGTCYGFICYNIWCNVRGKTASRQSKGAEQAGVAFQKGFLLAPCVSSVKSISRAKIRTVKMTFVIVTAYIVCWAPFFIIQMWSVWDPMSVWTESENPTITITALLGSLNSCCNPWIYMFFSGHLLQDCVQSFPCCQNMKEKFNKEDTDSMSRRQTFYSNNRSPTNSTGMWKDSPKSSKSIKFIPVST

As for `Cc1c(COC(=O)[C@@H]2[C@H](/C=C(\Cl)C(F)(F)F)C2(C)C)cccc1-c1ccccc1`, the molecule was classed as inactive in experiment [1]. Take `N#Cc1c(Cl)cccc1Cl`: the molecule was classed as inactive in experiment [2]. In the case of `COP(=O)(OC)O/C(C)=C/C(=O)N(C)C`, the call in experiment [3] was inactive. Turning to `CCCN(CC)CC1COC2(CCC(C(C)(C)C)CC2)O1` (stereo not given), the results for the AC50 in experiment [4], in experiment [5] and in experiment [2] were 8.78 µM (active), 4.96 µM (active) and 3.3 µM (active), respectively. The like results for `Cc1cc(C)nc(Nc2ccccc2)n1` were, in that order, 12.4 µM (active), 4.96 µM (active) and 14.9 µM (active). Turning to `COC(=O)N(C(=O)N1CO[C@@]2(C(=O)OC)Cc3cc(Cl)ccc3C2=N1)c1ccc(OC(F)(F)F)cc1`, in [6], the molecule was classed as inactive. Regarding `COCC(C)N(C(=O)CCl)c1c(C)csc1C` (stereo not given), the call in experiment [6] was inactive. On to `CC1(C)C(C=C(Cl)Cl)C1C(=O)OC(C#N)c1cccc(Oc2ccccc2)c1` (stereo not given), for which, in [1], the result was inactive. In the case of `O=C(Nc1ccccc1-c1ccc(Cl)cc1)c1cccnc1Cl`, in [3], the outcome was inactive. `CCC(C)n1c(=O)[nH]c(C)c(Br)c1=O` (stereo not given): the molecule was called inactive in experiment [4]. For the molecule `CCNP(=S)(OC)O/C(C)=C/C(=O)OC(C)C` (stereo not given), the outcome in [5] and in experiment [7] was inactive. On to `O=C1C2CC=CCC2C(=O)N1SC(Cl)(Cl)Cl` (stereo not given), for which the figures for the AC50 in experiment [8] and in experiment [1] were 9.25 µM (active) and 4.9 µM (active), respectively.

`Cn1c(-c2ccccc2)cc(-c2ccccc2)[n+]1C`: the values for the concentration at half-maximal activity (AC50) in experiment [4], in [5] and in experiment [2] were 9.02 µM (active), 3.97 µM (active) and 7.59 µM (active), respectively. Moreover, the outcome in experiment [3] was inactive. Regarding `CCCCC(C#N)(Cn1cncn1)c1ccc(Cl)cc1` (stereo not given), the AC50 (in general, the midpoint of the concentration-response curve, whichever way the signal moves) in experiment [4] is 8.08 µM (active); in experiment [5], 14.6 µM (active); in experiment [2], 7.69 µM (active).

As for `Cc1ccc(N=CN(C)C=Nc2ccc(C)cc2C)c(C)c1`, in [2], the molecule was called inactive. On to `CCCCOCN(C(=O)CCl)c1c(CC)cccc1CC`, for which the molecule was classed as inactive in experiment [6]. For the molecule `CCNC(=O)NC(=O)C(C#N)=NOC`, in experiment [2], the molecule was called inactive. On to `CC1(C)C(C(=O)OC(C#N)c2cccc(Oc3ccccc3)c2)C1(C)C` (stereo not given), for which the call in experiment [1] was inactive. On to `CCSC(=O)N1CCCCCC1`, for which the results for the AC50 in experiment [4], in [5] and in experiment [2] were 8.57 µM (active), 6.85 µM (active) and 4.96 µM (active), respectively. On to `CCN(CC)C(=O)C(C)Oc1cccc2ccccc12` (stereo not given), for which the molecule was classed as inactive in experiment [9]. Regarding `CC(C)(C)C(=O)C(Oc1ccc(Cl)cc1)n1cncn1` (stereo not given), the AC50 in [6] is 11.8 µM (active); in experiment [5], 4.96 µM (active). For the same molecule, the call in [4] and in experiment [2] was inactive.

For `CN/C(=N\[N+](=O)[O-])NCc1cnc(Cl)s1`, in experiment [10], the molecule was classed as inactive. As to `CCOP(=O)(OCC)Oc1nc(Cl)c(Cl)cc1Cl`, the molecule was called inactive in experiment [5]. On to `COc1cc(OC)nc(NC(=O)NS(=O)(=O)c2ncccc2OCC(F)(F)F)n1`, for which the call in experiment [6] was inactive. For the molecule `CCOc1nc(F)cc2nc(S(=O)(=O)Nc3c(Cl)cccc3Cl)nn12`, the molecule was classed as inactive in experiment [1]. For `N#CN=C1SCCN1Cc1ccc(Cl)nc1`, the call in experiment [7] was inactive. With `CCCCC(O)(Cn1cncn1)c1ccc(Cl)cc1Cl` (stereo not given), the molecule was classed as inactive in experiment [6], in experiment [5] and in [8].

Source of the values: PubChem BioAssay (EPA / NIEHS).
